Data as given in publication PMC5540273 (PLoS ONE, 2017).

What was measured:
Conditions in all cases: concentration: 1 μM, replicates: in singlicate; n = 1
SgK110 = tested on: SgK110
TAK1 = tested on: T1, TAK1
T1 construct: gene MAP3K7

TAOK1 = tested on: TAOK1
TAOK2 = tested on: TAOK2
TAOK3 = tested on: TAOK3
TBK1 = tested on: TBK1
TEC = tested on: TEC
TESK1 = tested on: TESK1
TGFBR1 = tested on: TGFBR1
TGFBR2 = tested on: TGFBR2
TIE1 = tested on: TIE1
TIE2 = tested on: T2, TIE2
T2 construct: gene TEK

TLK1 = tested on: TLK1
TLK2 = tested on: TLK2
TNIK = tested on: TNIK
TNK1 = tested on: TNK1
TNK2 = tested on: TNK2
TNNI3K = tested on: TNNI3K
TRKA = tested on: T3, TRKA
T3 construct: gene NTRK1

TRKB = tested on: TRKB
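Note: KINOMEscan kinase panel screen.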

| SMILES | %Inh (SgK110) [%] | %Inh (TAK1) [%] | %Inh (TAOK1) [%] | %Inh (TAOK2) [%] | %Inh (TAOK3) [%] | %Inh (TBK1) [%] | %Inh (TEC) [%] | %Inh (TESK1) [%] | %Inh (TGFBR1) [%] | %Inh (TGFBR2) [%] | %Inh (TIE1) [%] | %Inh (TIE2) [%] | %Inh (TLK1) [%] | %Inh (TLK2) [%] | %Inh (TNIK) [%] | %Inh (TNK1) [%] | %Inh (TNK2) [%] | %Inh (TNNI3K) [%] | %Inh (TRKA) [%] | %Inh (TRKB) [%] |
| --- | --- | --- | --- | --- | --- | --- | --- | --- | --- | --- | --- | --- | --- | --- | --- | --- | --- | --- | --- | --- |
| Fc1ccc(Nc2nccc(-c3c(-c4ccc(Cl)cc4)nn4ncccc34)n2)cc1F [GW829058] | 9 | 38 | 10 | 16 | 27 | 31 | 8 | 16 | 0 | 0 | 38 | 18 | 0 | 12 | 89 | 24 | 0 | 3 | 13 | 0 |
| Cl.O=S(=O)(c1cccc(F)c1)c1ccc(Nc2ncnc3cc(Br)sc23)cc1Cl [GSK306886] | 0 | 0 | 0 | 0 | 0 | 9 | 0 | 0 | 7 | 0 | 0 | 0 | 19 | 2 | 0 | 0 | 21 | 23 | 0 | 0 |
| Cn1ccc2ncnc(Oc3ccc(NC(=O)Nc4cccnc4)c(Cl)c3)c21 | 49 | 12 | 0 | 0 | 0 | 5 | 6 | 0 | 0 | 0 | 18 | 0 | 13 | 0 | 1 | 0 | 0 | 0 | 0 | 0 |
| Nc1nccc2scc(-c3ccc4c(c3)CCN4C(=O)Cc3cc(F)ccc3F)c12 [GSK2587663] | 0 | 0 | 0 | 0 | 0 | 6 | 0 | 18 | 19 | 0 | 54 | 1 | 4 | 0 | 0 | 0 | 23 | 4 | 0 | 42 |
| CSc1ccc(NC2=C(c3ccccc3Cl)C(=O)NC2=O)cc1 [SB-342411] | 0 | 7 | 0 | 1 | 0 | 27 | 10 | 6 | 0 | 0 | 40 | 0 | 35 | 6 | 0 | 0 | 0 | 29 | 20 | 0 |
| COC(=O)c1c(-c2ccccc2)c2cc(Cl)ccc2c(=O)n1Cc1ccc(S(C)(=O)=O)cc1 | 46 | 17 | 0 | 0 | 0 | 20 | 0 | 0 | 7 | 5 | 4 | 0 | 19 | 0 | 4 | 0 | 0 | 19 | 0 | 0 |
| O=C(NCCCN1CCCC1=O)c1cnc(NCc2cc(Cl)ccc2Cl)nc1NC1CCNCC1 | 5 | 27 | 0 | 0 | 0 | 12 | 0 | 2 | 0 | 6 | 1 | 2 | 12 | 0 | 0 | 34 | 0 | 0 | 69 | 32 |
| COc1ccc(Nc2nccc(N3CCC(NC(=O)c4cccc(NC(C)=O)c4)C3)n2)cc1 (stereo not drawn) [GSK1379732] | 10 | 0 | 0 | 0 | 0 | 0 | 0 | 26 | 4 | 0 | 0 | 0 | 0 | 0 | 0 | 0 | 7 | 7 | 37 | 40 |
| Cc1ccc(NC(=O)c2cccc(C#N)c2)cc1-c1ccc(C(=O)Nc2ccncc2)cc1 [GSK1398463] | 3 | 0 | 0 | 23 | 3 | 20 | 11 | 0 | 0 | 0 | 11 | 21 | 0 | 0 | 13 | 16 | 21 | 29 | 0 | 0 |
